In the supplement of paper PMC12494721:
Counter-ions that a name gives are not always drawn.

Tests used:
Conditions in all cases: incubation time: 27 h, anaerobic, 37 °C;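 for the amine columns active = adjusted P below 0.05 in both replicates with a change the same way and a mean fold change under 0.8 or over 1.25; inactive = the rest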
[1] = tested on: Clostridium sporogenes DSM 1664; experiment: growth (OD595) fold change vs plate DMSO controls (fold change (ratio)); higher = more growth
Outline: (§1)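 Anaerobic mGAM cultures in 96-well plates were grown for 27 h at 37 °C, and absorbance was then read at 595 nm. After blank and compound background correction with 20 µM compound solutions in water, a calibration factor of 5 gave OD. Growth is the fold change relative to the median of each plate's DMSO controls. Values are means of 2 biological replicates, with fold changes above 1.5 set to NA.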

Escherichia coli IAI1 [2] = experiment: as above
Outline: as §1

[3] = tested on: Klebsiella aerogenes DSM 30053; experiment: as above
Outline: as §1

[4] = tested on: Klebsiella aerogenes DSM 30053; experiment: fold change of Histamine concentration vs plate DMSO controls (fold change (ratio)); higher = more amine produced, active = hit call of the paper (significant change in both replicates, either direction)
Outline: (§2)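 Using LC–triple-quadrupole MS with dynamic MRM, amines were quantified against external calibration curves and corrected for drift within each batch. Samples were whole anaerobic mGAM cultures of four gut strains, grown 27 h at 37 °C from OD 0.1 before 1:1 dilution, extracted with cold acetonitrile/methanol containing 0.1% formic acid and centrifuged. Compounds were present at 20 µM final (sweeteners at 50 µM final). The numbers are fold changes versus plate DMSO controls, each the mean of 2 biological replicates.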

[5] = tested on: Clostridium sporogenes DSM 1664; experiment: fold change of Tryptamine concentration vs plate DMSO controls (fold change (ratio)); higher = more amine produced, active = hit call of the paper (significant change in both replicates, either direction)
Outline: as §2

[6] = tested on: Ruminococcus gnavus DSM 108212; experiment: as above
Outline: as §2

Escherichia coli IAI1 [7] = experiment: fold change of Putrescine concentration vs plate DMSO controls (fold change (ratio)); higher = more amine produced, active = hit call of the paper (significant change in both replicates, either direction)
Outline: as §2

[8] = tested on: Klebsiella aerogenes DSM 30053; experiment: as above
Outline: as §2

Escherichia coli IAI1 [9] = experiment: fold change of Cadaverine concentration vs plate DMSO controls (fold change (ratio)); higher = more amine produced, active = hit call of the paper (significant change in both replicates, either direction)
Outline: as §2

[10] = tested on: Klebsiella aerogenes DSM 30053; experiment: as above
Outline: as §2

[11] = tested on: Ruminococcus gnavus DSM 108212; experiment: fold change of 2-Phenylethylamine concentration vs plate DMSO controls (fold change (ratio)); higher = more amine produced, active = hit call of the paper (significant change in both replicates, either direction)
Outline: as §2

[12] = tested on: Ruminococcus gnavus DSM 108212; experiment: growth (OD595) fold change vs plate DMSO controls (fold change (ratio)); higher = more growth
Outline: as §1

Compound | growth [1] | growth (Escherichia coli IAI1 [2]) | growth [3] | fold change of Histamine concentration [4] | fold change of Tryptamine concentration [5] | fold change of Tryptamine concentration [6] | fold change of Putrescine concentration (Escherichia coli IAI1 [7]) | fold change of Putrescine concentration [8] | fold change of Cadaverine concentration (Escherichia coli IAI1 [9]) | fold change of Cadaverine concentration [10] | fold change of 2-Phenylethylamine concentration [11] | growth [12]
Nc1ncn(C2OC(CO)C(O)C2O)c(=O)n1 (centres undefined) [Azacytidine-5] (20 µM) | 1.02 | 0.811 | 0.974 | 1.03 (inactive) | 0.953 (inactive) | 0.881 (inactive) | 0.794 (inactive) | 1.01 (inactive) | 1.72 (active) | 0.985 (inactive) | 0.935 (inactive) | –
CCC(C)(C)C(=O)O[C@H]1C[C@@H](C)C=C2C=C[C@H](C)[C@H](CC[C@@H]3C[C@@H](O)CC(=O)O3)[C@H]21 [Simvastatin] (20 µM) | 1.01 | 1.05 | 1.25 | 0.919 (inactive) | 0.967 (inactive) | 0.995 (inactive) | 1 (inactive) | 1.03 (inactive) | 1 (inactive) | 1.03 (inactive) | 0.991 (inactive) | –
CNS(=O)(=O)Cc1ccc2[nH]cc(CCN(C)C)c2c1 [Sumatriptan succinate] (20 µM) | 1.11 | 0.977 | 1.21 | 0.809 (inactive) | 1.05 (inactive) | 1.01 (inactive) | 0.895 (inactive) | 0.992 (inactive) | 1.03 (inactive) | 1.03 (inactive) | 1.06 (inactive) | 0.976
CC(C)(C)C(=O)OCOC(=O)[C@@H]1N2C(=O)[C@@H](NC(=O)[C@H](N)c3ccccc3)[C@H]2SC1(C)C [Pivampicillin] (20 µM) | 0 | 0.949 | 0.986 | 1.04 (inactive) | 0.0632 (active) | 0.0656 (active) | 1.01 (inactive) | 1 (inactive) | 0.968 (inactive) | 0.976 (inactive) | 0.0585 (active) | 0
CC(C)NCC(O)c1ccc(O)c(O)c1 (single isomer, unassigned; (+)) [(+) Isoproterenol-(+)-bitartrate salt] (20 µM) | 1.02 | 1.06 | 0.995 | 1.03 (inactive) | 1.01 (inactive) | 0.989 (inactive) | 0.979 (inactive) | 0.997 (inactive) | 0.976 (inactive) | 0.974 (inactive) | 0.984 (inactive) | 1.06
COc1cccc(OC)c1C(=O)N[C@@H]1C(=O)N2[C@@H]1SC(C)(C)[C@@H]2C(=O)O [Methicillin sodium] (20 µM) | 0.569 | 1.14 | 0.978 | 1.05 (inactive) | 0.196 (active) | 0.608 (active) | 1.24 (inactive) | 1 (inactive) | 0.875 (inactive) | 0.969 (inactive) | 0.721 (inactive) | –
CC(C)(c1cc(Br)c(O)c(Br)c1)c1cc(Br)c(O)c(Br)c1 (20 µM) | 0 | 1.04 | 1.05 | 0.929 (inactive) | 0.0166 (active) | 0.366 (active) | 0.967 (inactive) | 1.01 (inactive) | 0.996 (inactive) | 1.04 (inactive) | 0.404 (inactive) | –
C#C[C@]1(O)CC[C@H]2[C@@H]3CCC4=Cc5oncc5C[C@]4(C)[C@H]3CC[C@@]21C [Danazol] (20 µM) | 0.903 | 0.883 | 0.858 | 1.07 (inactive) | 0.887 (inactive) | 1.03 (inactive) | 1.01 (inactive) | 1.02 (inactive) | 0.994 (inactive) | 0.993 (inactive) | 0.997 (inactive) | 0.744
C=C1c2cccc(O)c2C(O)=C2C(=O)[C@]3(O)C(O)=C(C(N)=O)C(=O)[C@@H](N(C)C)[C@@H]3[C@@H](O)[C@H]12 [Methacycline hydrochloride] (20 µM) | 0 | 0.0377 | 0.0637 | 0.0707 (active) | 0.0282 (active) | 0.461 (active) | 0.177 (active) | 0.486 (active) | 0.294 (active) | 0.536 (active) | 0.58 (inactive) | 0.836
Nc1nc2[nH]cc(CCc3ccc(C(=O)N[C@@H](CCC(=O)O)C(=O)O)cc3)c2c(=O)[nH]1 [Pemetrexed disodium] (20 µM) | 1.11 | 1.25 | 0.529 | 0.471 (inactive) | 1.04 (inactive) | 0.788 (inactive) | 1.07 (inactive) | 0.577 (inactive) | 0.876 (inactive) | 0.663 (inactive) | 0.811 (inactive) | –
CCCCCCCCNC(C)C(O)c1ccc(SC(C)C)cc1 (centres undefined) [Suloctidil] (20 µM) | 1.12 | 1.08 | 1.06 | 0.987 (inactive) | 0.983 (inactive) | 0.729 (active) | 1.03 (inactive) | 0.977 (inactive) | 0.983 (inactive) | 0.996 (inactive) | 0.785 (active) | –
C=CC1=C(C(=O)O)N2C(=O)[C@@H](NC(=O)/C(=N\OCC(=O)O)c3csc(N)n3)[C@H]2SC1 [Cefixime] (20 µM) | 0.286 | 0.0263 | 1.12 | 0.931 (inactive) | 0.826 (inactive) | 0.964 (inactive) | 0.484 (active) | 1.03 (inactive) | 2.08 (active) | 1.05 (inactive) | 0.932 (inactive) | –
CC(C)(C(=O)O)c1ccc(C(O)CCCN2CCC(C(O)(c3ccccc3)c3ccccc3)CC2)cc1 (centres undefined) [Fexofenadine hydrochloride] (20 µM) | 1.1 | 1.02 | 1.09 | 0.876 (inactive) | 1.04 (inactive) | 0.978 (inactive) | 0.971 (inactive) | 0.999 (inactive) | 1.02 (inactive) | 1.01 (inactive) | 0.993 (inactive) | 1.19
